This note sets out measurements from PubChem BioAssay (NCATS).

The nature of test [1]: AP1 Signaling Pathway (AID 357). Further: on the % scale 0 is the no-effect control and ±100 the full control effect. Conditions: ME-180 AP-1-bla reporter, EGF-induced, beta-lactamase ratio, 5 h. The procedure, abridged: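 Read-out was the 460nm/530nm emission ratio (excitation 405nm) after CCF4 loading for 2.5 hours at room temperature. Cells carried an AP-1-driven beta-lactamase reporter, were stimulated with EC50 EGF plus compound for 5 hours, and AC50 values came from titrations.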

Test [2] concerns the target Cytochrome P450 1A2 (Homo sapiens) (UniProt P05177). In words: p450-cyp1a2 (AID 410; calls by dose curve; further: potency means the concentration at half of the fitted maximal effect;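 on activity change, negative = inhibition: -100% = full effect of reference inhibitor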). Put shortly: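 Read-out is luminescence from luciferin produced by CYP1A2 demethylation of Luciferin-ME (100uM, at Km). Detection reagent stopped the 60 min NADPH-dependent reaction; signals were normalized to 57 uM furafylline.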
Test [3] can be described thus: NFAT Signaling Pathway (AID 444).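 Further: carbachol stimulus at about its EC50 of 1 µM final; on the % scale 0 is the no-effect control and ±100 the full control effect.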 The settings on record: Jurkat NFAT-bla M1, carbachol, beta-lactamase ratio, 5 h. Put shortly:
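Jurkat cells carrying an NFAT-driven β-lactamase reporter and co-transfected muscarinic M1 receptor were treated with compound plus carbachol (1 uM final, an EC50 level) for 5 h at 37 °C. CCF4 loading followed for 1 h at RT; 460/530 nm ratio gave %activity.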

Test [4] can be described thus: Stat Signaling Pathway (AID 446).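 Further: ME-180 cervical cancer cells given 40 pM IL-6 alongside compound; SIE-controlled beta-lactamase reporter measured as 460/530 nm FRET emission ratio; on the % scale 0 is the no-effect control and ±100 the full control effect.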 Conditions: ME-180 (cervical carcinoma) SIE beta-lactamase reporter, IL-6 stimulated, 5 h. Put shortly: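 Overnight-plated ME-180 cells bearing a STAT Inducible Element beta-lactamase reporter; 5 h co-exposure to compound and 40 pM IL-6; values normalized to 300 pM IL-6 and 125 nM JAK inhibitor controls.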
Test [5] has as its target Glucocorticoid receptor (Homo sapiens) (UniProt P04150). In words: GR-GFP Redistribution (AID 450;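 active means compounds whose dose series gives a full or clear partial fitted curve of increased nuclear translocation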; further: potency means the concentration at half of the fitted maximal effect). The settings on record: U2OS GR-GFP nuclear translocation, laser cytometry, 2 h.
The target is the same in test [6]. In words: GR-EFC Redistribution (AID 451; calls by dose curve; further: potency means the concentration at half of the fitted maximal effect). Conditions: CHO-K1 GR-EFC translocation, beta-gal luminescence, 2 h. The procedure, abridged:
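CHO-K1 cells stably expressing nuclear-localized β-gal enzyme acceptor and GR fused C-terminally to the enzyme donor fragment; ligand-driven nuclear translocation restores β-gal by complementation. Compounds titrated up to 46 uM final, 2 h at 37 °C; luminescence read.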

The target of test [7] is Mitogen-activated protein kinase 10 (Mus musculus) (UniProt Q61831). In words: JNK3 AlphaScreen Assay (AID 530).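 Further: kinase came from lysate of stimulated human HepG2 cells; signal reports phosphorylation of biotinylated GST-cJun 1-79 at Ser73 with 10 µM ATP; on the % scale 0 is the no-effect control and ±100 the full control effect.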 The procedure, abridged: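 Biotinylated GST-cJun(1-79) served as substrate for JNK3 in HepG2 lysates stimulated with IL-1beta and TNF-alpha. ATP was 10 uM final, pH 7.6. Ser73 phosphorylation was quantified by AlphaScreen (680 nm excitation).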
[8] abbreviates: at 38 µM (top of the series) unless noted.

Several values for one entry are separate records, joined by “and”; a condition that tells them apart may be missing. Identical values can stand only once. Inconclusive results are not listed. More than one record can exist for a structure, and the calls need not agree. Activity calls are given as the source filed them. Unless noted, the call rests on the fitted dose curve; in most records, active means well fitted curve in either direction with a large enough effect (not every such curve was filed as active); inconclusive means small, poorly fitted or top-dose-only effect, or another doubt; inactive means flat fitted curve, though single readings scatter.

Chain of Cytochrome P450 1A2 (Homo sapiens) (P05177 whole entry, looked up): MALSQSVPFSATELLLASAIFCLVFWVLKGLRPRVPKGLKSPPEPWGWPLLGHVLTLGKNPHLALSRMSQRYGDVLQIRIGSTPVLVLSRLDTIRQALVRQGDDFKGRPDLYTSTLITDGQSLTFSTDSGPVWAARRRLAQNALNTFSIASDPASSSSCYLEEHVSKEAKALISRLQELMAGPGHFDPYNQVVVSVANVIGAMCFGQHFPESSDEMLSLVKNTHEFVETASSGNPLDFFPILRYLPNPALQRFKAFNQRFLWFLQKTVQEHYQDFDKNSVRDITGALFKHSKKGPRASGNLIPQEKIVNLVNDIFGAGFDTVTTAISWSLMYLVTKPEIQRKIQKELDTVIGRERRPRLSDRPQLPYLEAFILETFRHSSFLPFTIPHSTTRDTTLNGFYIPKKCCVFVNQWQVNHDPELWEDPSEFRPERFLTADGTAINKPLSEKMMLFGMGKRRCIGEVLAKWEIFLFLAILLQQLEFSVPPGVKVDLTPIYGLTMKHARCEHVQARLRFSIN
Chain of Glucocorticoid receptor (Homo sapiens) (P04150 whole entry, looked up): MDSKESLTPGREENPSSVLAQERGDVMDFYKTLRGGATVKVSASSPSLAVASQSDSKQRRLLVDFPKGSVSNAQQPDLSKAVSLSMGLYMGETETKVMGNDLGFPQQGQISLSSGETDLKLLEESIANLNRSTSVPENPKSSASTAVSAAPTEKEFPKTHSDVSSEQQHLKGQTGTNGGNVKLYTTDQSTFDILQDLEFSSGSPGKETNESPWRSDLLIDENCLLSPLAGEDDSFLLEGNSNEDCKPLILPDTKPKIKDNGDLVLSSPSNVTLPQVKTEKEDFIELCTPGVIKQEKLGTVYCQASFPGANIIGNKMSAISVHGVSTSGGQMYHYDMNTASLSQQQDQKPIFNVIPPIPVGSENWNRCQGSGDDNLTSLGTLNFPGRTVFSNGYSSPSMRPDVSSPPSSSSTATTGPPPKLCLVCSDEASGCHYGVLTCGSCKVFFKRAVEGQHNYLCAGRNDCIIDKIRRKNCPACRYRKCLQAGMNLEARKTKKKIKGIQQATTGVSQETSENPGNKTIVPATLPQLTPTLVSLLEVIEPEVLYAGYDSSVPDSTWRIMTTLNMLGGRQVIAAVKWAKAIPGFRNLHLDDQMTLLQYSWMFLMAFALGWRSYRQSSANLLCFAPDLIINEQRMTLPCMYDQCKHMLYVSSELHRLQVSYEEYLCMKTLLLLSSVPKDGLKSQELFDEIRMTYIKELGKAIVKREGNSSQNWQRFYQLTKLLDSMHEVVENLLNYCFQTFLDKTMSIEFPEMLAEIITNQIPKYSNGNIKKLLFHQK

Regarding `COc1ccccc1N1CCN(CCCCN2C(=O)c3ccccc3C2=O)CC1`, the figures for the activity change, negative = inhibition in test [1] (setting [8]) and in test [3] (setting [8]) were -12.6% (inactive) and -20.4% (inactive), respectively. The Potency result in test [2] was “inactive”. The activity, negative = inhibition in test [4] (setting [8]) was 19% (inactive). Moreover, the Potency in test [5] and in test [6] was > 46 µM (inactive) in each case. For the same compound, in test [7], the compound was classed as inactive.
As to `COc1ccc(C(=O)NCc2cccnc2)cc1C(=O)NCc1cccnc1`, the activity change, negative = inhibition in test [1] (at 17.2 µM (top of the series)) was 9.58% (inactive); in test [1] (at 38 µM (top of the series)), 4.86% (inactive); in test [3] (at 17.2 µM (top of the series)) it was -4.93% (inactive); in test [3] (at 38 µM (top of the series)), -7.04% (inactive). Besides, the values for the activity, negative = inhibition in test [4] (at 17.2 µM (top of the series)) and in test [4] (at 38 µM (top of the series)) were 2.24% (inactive) and -27.6% (inactive), respectively. Further, the Potency is > 46 µM (inactive) and > 20.6 µM (inactive) in test [5]; > 46 µM (inactive) and > 20.6 µM (inactive) in test [6]. For the same compound, the result in test [7] was inactive.
For `CCN(CC)CCOC(=O)c1cc(Cl)c(N)cc1OC`, the figures for the activity change, negative = inhibition in test [1] (setting [8]) and in test [3] (setting [8]) were 11.7% (inactive) and -3.84% (inactive), respectively. Besides, the results for the Potency in test [2], in test [5] and in test [6] were 12.6 µM (active), > 46 µM (inactive) and > 46 µM (inactive), respectively. Also, the activity, negative = inhibition in test [4] (setting [8]) was -0.802% (inactive). Further, the call in test [7] was inactive.
As to `NS(=O)(=O)c1cccc2c1c([N+](=O)[O-])cc1nc(O)c(O)nc12`, the activity change, negative = inhibition in test [1] (setting [8]) was 7.91% (inactive); in test [3] (setting [8]), 5.62% (inactive). Moreover, the Potency in test [2] was 25.1 µM (active) and inactive; in test [5], > 46 µM (inactive). Also, the activity, negative = inhibition in test [4] (setting [8]) is -3.69% (inactive).
With `O=c1[nH]ccc2c(O)cccc12`, the activity change, negative = inhibition was -7.94% (inactive) in test [1] (setting [8]) and -6.89% (inactive) in test [3] (setting [8]). In addition, the results for the Potency in test [2], in test [5] and in test [6] were 15.8 µM (active), > 46 µM (inactive) and > 46 µM (inactive), respectively. For the same compound, in test [4] (setting [8]), the activity, negative = inhibition is -2.82% (inactive).
Consider `Cc1nc(N=Nc2ccc(C(=O)O)cc2)c(COP(=O)(O)O)c(C=O)c1O`, for which the activity change, negative = inhibition was -5.94% (inactive) in test [1] (setting [8]) and 7.15% (inactive) in test [3] (setting [8]). The Potency entry in test [2] was “inactive”. Further, the activity, negative = inhibition in test [4] (setting [8]) was -19.4% (inactive). For the same compound, the Potency in test [5] was > 46 µM (inactive).
On to `CC[N+](CC)(CC)CC(=O)Nc1c(C)cccc1C`, for which the activity change, negative = inhibition in test [1] (setting [8]) is 6.05% (inactive); in test [3] (setting [8]) it was -27.1% (inactive). Also, the Potency result in test [2] was “inactive and 31.6 µM (active)”; in test [5], > 46 µM (inactive); in test [6], > 46 µM (inactive). For the same compound, the activity, negative = inhibition in test [4] (setting [8]) was -19.8% (inactive). For the same compound, the outcome in test [7] was inactive.
Take `COc1ccc2c(c1)c(CC(=O)O)c(C)n2C(=O)c1ccccc1`: the activity change, negative = inhibition is 1.55% (inactive) in test [1] (setting [8]) and -0.217% (inactive) in test [3] (setting [8]). Also, the Potency in test [2] was 12.6 µM (active); in test [5], > 46 µM (inactive); in test [6], > 46 µM (inactive). Also, the activity, negative = inhibition in test [4] (setting [8]) was -19% (inactive). Also, in test [7], the result was inactive.
Turning to `CC(C)NC[C@H](O)COc1ccc(CC(N)=O)cc1`, the activity change, negative = inhibition in test [1] (at 17.2 µM (top of the series)) is -3.59% (inactive) and 11.3% (inactive); in test [1] (at 38 µM (top of the series)) it was 0.299% (inactive) and 0.963% (inactive) and -3.89% (inactive); in test [3] (at 17.2 µM (top of the series)), -9.34% (inactive) and -0.713% (inactive); in test [3] (at 38 µM (top of the series)), -2.26% (inactive) and 6.34% (inactive) and 5.93% (inactive). In addition, the activity, negative = inhibition is 2.19% (inactive) and -5.69% (inactive) in test [4] (at 17.2 µM (top of the series)); 0.94% (inactive) and 14.3% (inactive) in test [4] (at 38 µM (top of the series)).
As to `Cc1nc(N=Nc2ccc(S(=O)(=O)O)cc2S(=O)(=O)O)c(COP(=O)(O)O)c(C=O)c1O`, the activity change, negative = inhibition in test [1] (setting [8]) was -10.9% (inactive); in test [3] (setting [8]) it was 2.46% (inactive). In test [2], the Potency result is “inactive”. For the same compound, the activity, negative = inhibition in test [4] (setting [8]) was 5.69% (inactive). The Potency in test [5] and in test [6] was > 46 µM (inactive) each time. For the same compound, the outcome in test [7] was inactive.
As to `NC(N)=[N+]1CCc2ccccc2C1`, the activity change, negative = inhibition in test [1] (setting [8]) is -5.39% (inactive); in test [3] (setting [8]), 1.51% (inactive). In addition, the Potency entry in test [2] is “inactive”. Also, the activity, negative = inhibition in test [4] (setting [8]) is 19.1% (inactive). For the same compound, the Potency in test [5] and in test [6] was > 46 µM (inactive) in each case.
With `Nc1ncnc2c1ncn2C1CCCC1`, the activity change, negative = inhibition is -12.9% (inactive) in test [1] (setting [8]) and 11.8% (inactive) in test [3] (setting [8]). Besides, the results for the Potency in test [2], in test [5] and in test [6] were 20 µM (active), > 46 µM (inactive) and > 46 µM (inactive), respectively. In test [4] (setting [8]), the activity, negative = inhibition is 8.7% (inactive). In addition, the compound was classed as inactive in test [7].
Take `O=c1[nH]c2cc(Cl)ccc2c(O)c1-c1ccc(Oc2ccccc2)cc1`: the values for the activity change, negative = inhibition in test [1] (setting [8]) and in test [3] (setting [8]) were 3.01% (inactive) and -0.707% (inactive), respectively. Besides, the Potency in test [2] is 10 µM (active); in test [5], > 46 µM (inactive). Also, the activity, negative = inhibition in test [4] (setting [8]) is -10.1% (inactive).
For the compound `NC/C=C\C(=O)O`, the activity change, negative = inhibition is 2.58% (inactive) and 1.13% (inactive) in test [1] (setting [8]); 4.38% (inactive) and -3.77% (inactive) in test [3] (setting [8]). Moreover, in test [2], the Potency entry is “inactive”. Further, the activity, negative = inhibition in test [4] (setting [8]) is 22.6% (inactive) and 7.43% (inactive). Further, the Potency in test [5] and in test [6] was > 46 µM (inactive) each time. Also, the result in test [7] was inactive.
Consider `C=CC[C@H](N)C(=O)O`, for which the activity change, negative = inhibition is 12.7% (inactive) in test [1] (setting [8]) and 2.66% (inactive) in test [3] (setting [8]). Besides, the Potency result in test [2] is “inactive”. Besides, in test [4] (setting [8]), the activity, negative = inhibition is 7.83% (inactive). The Potency in test [5] and in test [6] was > 46 µM (inactive) in each case.
Consider `O=c1onc2n1-c1cc(Br)ccc1OC2`, for which the activity change, negative = inhibition in test [1] (setting [8]) is 1.26% (inactive); in test [3] (setting [8]), 3.41% (inactive). For the same compound, the Potency is 0.794 µM (active) in test [2], > 46 µM (inactive) in test [5] and > 46 µM (inactive) in test [6]. Also, the activity, negative = inhibition in test [4] (setting [8]) is -16.1% (inactive).
Regarding `Cn1c(=O)c2[nH]c(-c3ccc(S(=O)(=O)O)cc3)nc2n(C)c1=O`, the activity change, negative = inhibition in test [1] (setting [8]) is 8.6% (inactive); in test [3] (setting [8]), 8.07% (inactive). Also, in test [2], the Potency entry was “inactive”. For the same compound, the activity, negative = inhibition in test [4] (setting [8]) is 18% (inactive). For the same compound, the Potency in test [5] and in test [6] was > 46 µM (inactive) each time. The call in test [7] was inactive.
Turning to `CNc1cc(NS(=O)(=O)c2ccc(N)cc2)nc(NC)n1`, the activity change, negative = inhibition is 4.35% (inactive) in test [1] (setting [8]) and 3.2% (inactive) in test [3] (setting [8]). Moreover, the Potency entry in test [2] was “inactive”. Besides, in test [4] (setting [8]), the activity, negative = inhibition is 13.2% (inactive). Further, the Potency in test [5] and in test [6] was > 46 µM (inactive) in each case.
For `CCCn1c(=O)c2[nH]c(C3CCCC3)nc2n(CCC)c1=O`, the activity change, negative = inhibition in test [1] (at 17.2 µM (top of the series)) was -7.55% (inactive); in test [1] (at 38 µM (top of the series)) it was -12.1% (inactive); in test [3] (at 17.2 µM (top of the series)) it was 11.5% (inactive); in test [3] (at 38 µM (top of the series)), -0.836% (inactive). For the same compound, the activity, negative = inhibition was -4.29% (inactive) in test [4] (at 17.2 µM (top of the series)) and -11.4% (inactive) in test [4] (at 38 µM (top of the series)). In addition, the Potency in test [5] was > 46 µM (inactive) and > 20.6 µM (inactive); in test [6], > 46 µM (inactive).
